This is a sample that favours compounds with a hit; in the whole collection about 2.4% have one here.
M1 ag parental = counter-screen for M1 agonists: effect in parental CHO-K1 cells; Fluo-8 calcium fluorescence; scaled to maximal ATP response, vehicle zero; activation, % at 3 µM; 0.48% of 360,000 active; AID 602248, 2012; in the data active = activation above about 15%;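 also: untransfected CHO-K1 host cells lacking M1 receptor as counterscreen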
CHO-K1 Ca antag = M1 antagonist counterscreen hit in parental CHO-K1 cells. ATP-induced calcium, Fluo-8 fluorescence. inhibition, % at 3 µM. 0.6% of 360,000 active. AID 602250;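 active = inhibition above a per-plate cutoff, the plate's mean sample inhibition plus 3 SD, cut at about 24% in these data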
CHRM1 antagonist = human M1 muscarinic receptor antagonists, primary screen, CHO-K1 cells, Fluo-8 calcium fluorescence, 1536-well | CHO-K1 hM1, ACh EC80 antagonist | inhibition, % at 3 µM | 1.3% of 360,000 active | AID 588852, 2011;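 active = percent inhibition above its own plate's cutoff, namely the mean of that plate's compound wells plus 3 SD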;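 also: peak over basal fluorescence ratio during 140 s after agonist addition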
Target sequence (P11229 whole entry, looked up): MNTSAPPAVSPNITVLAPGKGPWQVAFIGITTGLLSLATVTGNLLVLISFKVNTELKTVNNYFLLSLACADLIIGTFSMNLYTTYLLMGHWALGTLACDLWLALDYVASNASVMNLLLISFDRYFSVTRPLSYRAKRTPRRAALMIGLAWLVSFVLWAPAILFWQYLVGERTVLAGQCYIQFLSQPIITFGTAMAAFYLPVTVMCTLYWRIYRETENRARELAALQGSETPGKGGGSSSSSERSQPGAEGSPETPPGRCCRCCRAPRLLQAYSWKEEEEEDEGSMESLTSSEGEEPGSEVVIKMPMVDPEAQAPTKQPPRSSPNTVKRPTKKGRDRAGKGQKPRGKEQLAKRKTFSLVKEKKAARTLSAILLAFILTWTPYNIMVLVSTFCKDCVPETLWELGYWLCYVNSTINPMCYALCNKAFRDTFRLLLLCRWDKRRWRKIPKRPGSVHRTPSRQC
M1 PAM parental = nonselective calcium activators in parental CHO-K1 cells, primary screen, counter-screen for M1 PAM project, cell-based, Fluo-8 calcium fluorescence, full deck, 1536-well. AID 602247, 2012. activation, % at 3 µM. ATP EC20; 0% at ATP EC20, 100% at ATP max. 0.02% of 360,000 active;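 active = activation above the run cutoff, the mean activation of all test compounds plus 3 SD, cut at about 40% in these data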;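 also: peak over basal fluorescence ratio in a 140 s read after ATP addition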
M1 PAM = human M1 muscarinic receptor positive allosteric modulators, primary screen, CHO-K1 cells, Fluo-8 calcium fluorescence, 1536-well; Muscarinic acetylcholine receptor M1 (Homo sapiens), P11229; CHO-K1 hM1, ACh EC20; 0% = ACh EC20, 100% = maximal ACh; activation, % at 3 µM; 0.088% of 360,000 active; AID 588819, 2011; in the data active = activation above about 19%, passing the limit was not always enough
CHRM1 agonist = human M1 muscarinic receptor agonists, primary screen, Fluo-8 calcium fluorescence, CHO-K1 cells, HTS; AID 588814, 2011; CHO-K1 hM1, agonist mode; 0% DMSO, 100% acetylcholine EC100; activation, % at 3 µM; 0.33% of 360,000 active;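 active = activation above the run's mean compound activation plus 3 SD, cut at about 16% in these data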;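 also: peak over basal fluorescence ratio within a 140 s kinetic read after compound addition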
Hits are given with their value.

Screening O=C(CSc1cc(Cl)ccc1Cl)NCC(=O)Nc1ccc(F)c(F)c1F returned M1 ag parental 15, CHO-K1 Ca antag inactive, CHRM1 antagonist inactive, M1 PAM parental inactive, M1 PAM inactive and CHRM1 agonist inactive.
Screening COc1ccc(CNC(=O)C(c2ccco2)N(C(=O)CNS(=O)(=O)c2ccccc2)c2ccccc2C)cc1 (centres undefined) returned M1 ag parental 54, CHO-K1 Ca antag inactive, CHRM1 antagonist inactive, M1 PAM parental inactive, M1 PAM inactive and CHRM1 agonist inactive.
`COC(=O)[C@]1(Cc2ccccc2)N[C@H](CN(C)C(=O)c2ccc(F)cc2)[C@@H]2C(=O)N(C)C(=O)[C@@H]21` gave M1 ag parental inactive, CHO-K1 Ca antag inactive, CHRM1 antagonist inactive, M1 PAM parental inactive, M1 PAM 26.8 and CHRM1 agonist inactive.
O=C(CN1CCN(CCOCCO)CC1)N1c2ccccc2Sc2ccc(Cl)cc21 was read as M1 ag parental inactive, CHO-K1 Ca antag inactive, CHRM1 antagonist 93, M1 PAM parental inactive, M1 PAM inactive and CHRM1 agonist inactive.
COc1ccc(C2/C=C\CN(C(=O)C3CC3)CC(=O)N2Cc2ccc(F)cc2)cc1 (centres undefined) was read as M1 ag parental inactive, CHO-K1 Ca antag 25, CHRM1 antagonist inactive, M1 PAM parental inactive, M1 PAM inactive and CHRM1 agonist inactive.
Screening CCOc1ccc(NCc2cccn2-c2nnc(N3CCC(C(=O)NCCCN4CCCCC4C)CC3)s2)cc1 (centres undefined) returned M1 ag parental inactive, CHO-K1 Ca antag inactive, CHRM1 antagonist 53, M1 PAM parental inactive, M1 PAM inactive and CHRM1 agonist inactive.
COc1ccc(C(=O)Nc2ccc(N3CCN(Cc4ccccc4)CC3)cc2)cc1 was read as M1 ag parental inactive, CHO-K1 Ca antag inactive, CHRM1 antagonist inactive, M1 PAM parental inactive, M1 PAM inactive and CHRM1 agonist inactive.
For CCNc1nc(OC)nc(Oc2ccc(=O)n(-c3ccccc3)n2)n1 the results were M1 ag parental inactive, CHO-K1 Ca antag 24, CHRM1 antagonist inactive, M1 PAM parental inactive, M1 PAM inactive and CHRM1 agonist inactive.
For CCN1CCN(c2ccc(NC(=O)c3ccc4c(c3)OCO4)cc2)CC1 the results were M1 ag parental inactive, CHO-K1 Ca antag inactive, CHRM1 antagonist inactive, M1 PAM parental inactive, M1 PAM inactive and CHRM1 agonist inactive.
Screening Cc1ccc(NC(=O)C2CCCN(C3=NS(=O)(=O)c4ccccc43)C2)c(O)c1 (centres undefined) returned M1 ag parental inactive, CHO-K1 Ca antag 26, CHRM1 antagonist inactive, M1 PAM parental inactive, M1 PAM inactive and CHRM1 agonist inactive.
O=C(NC(=S)NNC(=O)[C@H]1C[C@@H]1c1ccccc1)c1ccc(F)cc1 was read as M1 ag parental inactive, CHO-K1 Ca antag inactive, CHRM1 antagonist inactive, M1 PAM parental inactive, M1 PAM inactive and CHRM1 agonist inactive.
C/C=C/c1ccc2c(c1)O[C@H](CN(C)C(=O)NC1CCCC1)[C@H](C)CN([C@H](C)CO)S2(=O)=O was read as M1 ag parental inactive, CHO-K1 Ca antag inactive, CHRM1 antagonist inactive, M1 PAM parental inactive, M1 PAM inactive and CHRM1 agonist inactive.
O=C(CCN1C(=O)c2ccccc2S1(=O)=O)NCc1ccc(F)cc1 was read as M1 ag parental inactive, CHO-K1 Ca antag inactive, CHRM1 antagonist inactive, M1 PAM parental inactive, M1 PAM inactive and CHRM1 agonist inactive.
For COCc1ccc(C(=O)N(C)C2CCCN(Cc3ccccc3F)C2)o1 (centres undefined) the results were M1 ag parental inactive, CHO-K1 Ca antag inactive, CHRM1 antagonist 90, M1 PAM parental inactive, M1 PAM inactive and CHRM1 agonist inactive.
Screening Clc1cccc(-c2ccc3nccn3c2)c1Cl returned M1 ag parental inactive, CHO-K1 Ca antag inactive, CHRM1 antagonist inactive, M1 PAM parental inactive, M1 PAM inactive and CHRM1 agonist inactive.
CCC(Oc1ccccc1)C(=O)OCC(=O)Nc1sccc1C(N)=O (centres undefined) was read as M1 ag parental 17, CHO-K1 Ca antag inactive, CHRM1 antagonist inactive, M1 PAM parental inactive, M1 PAM inactive and CHRM1 agonist inactive.
CN(C)/C=N/c1nc2nccc(-c3cccc(Cl)c3)n2n1 was read as M1 ag parental 21, CHO-K1 Ca antag inactive, CHRM1 antagonist inactive, M1 PAM parental inactive, M1 PAM inactive and CHRM1 agonist inactive.
CC(=O)Nc1ccc(S(=O)(=O)Nc2ccc(Cc3ccncc3)cc2)cc1 was read as M1 ag parental inactive, CHO-K1 Ca antag inactive, CHRM1 antagonist inactive, M1 PAM parental inactive, M1 PAM inactive and CHRM1 agonist inactive.
`C#CCOCCOCCOCCNc1nc(N2CCN(C(=O)CCCCCCCCCCNC(=O)[C@H]([C@@H](C)CC)n3cc(CCCCCN)nn3)CC2)nc(N2CCN(C(=O)CCCCCCCCCCNC(=O)[C@H](CCCCN)n3cc(CCCC(=O)O)nn3)CC2)n1` gave M1 ag parental inactive, CHO-K1 Ca antag inactive, CHRM1 antagonist inactive, M1 PAM parental inactive, M1 PAM inactive and CHRM1 agonist 18.
Screening COCCCNc1nc(SCc2ccccc2)nc2sc3c(c12)CCC3 returned M1 ag parental inactive, CHO-K1 Ca antag 25.2, CHRM1 antagonist inactive, M1 PAM parental inactive, M1 PAM inactive and CHRM1 agonist inactive.
COCCN(C(=O)CSc1nc2ccccc2c(=O)n1C(C)COC)c1c(N)n(Cc2ccccc2)c(=O)[nH]c1=O (centres undefined) was read as M1 ag parental inactive, CHO-K1 Ca antag inactive, CHRM1 antagonist inactive, M1 PAM parental inactive, M1 PAM inactive and CHRM1 agonist inactive.
Screening Cc1nn(S(=O)(=O)c2ccccc2)c(C)c1Sc1ccc([N+](=O)[O-])cc1 returned M1 ag parental inactive, CHO-K1 Ca antag inactive, CHRM1 antagonist inactive, M1 PAM parental inactive, M1 PAM inactive and CHRM1 agonist inactive.
For O=C(CCc1nc2ccccc2c(=O)[nH]1)NCCN1C(=O)S/C(=C\c2ccc(Cl)cc2Cl)C1=O the results were M1 ag parental inactive, CHO-K1 Ca antag inactive, CHRM1 antagonist 26, M1 PAM parental inactive, M1 PAM inactive and CHRM1 agonist inactive.
Screening C#CCOCCOCCOCCNc1nc(N2CCN(C(=O)CCCCCCCCCCNC(=O)[C@H]([C@@H](C)CC)n3cc(CCCCCN)nn3)CC2)nc(N2CCN(C(=O)CCCCCCCCCCNC(=O)[C@H](CO)n3cc(CCCCCN)nn3)CC2)n1 returned M1 ag parental inactive, CHO-K1 Ca antag inactive, CHRM1 antagonist inactive, M1 PAM parental inactive, M1 PAM inactive and CHRM1 agonist 19.
Screening COC(=O)c1cc(NC(=O)CN2CCc3cc4c(cc3C2)OCCCO4)cc(C(=O)OC)c1 returned M1 ag parental inactive, CHO-K1 Ca antag inactive, CHRM1 antagonist inactive, M1 PAM parental inactive, M1 PAM inactive and CHRM1 agonist inactive.
Screening Cn1nnnc1SCC(=O)N1c2ccccc2Sc2ccc(Cl)cc21 returned M1 ag parental inactive, CHO-K1 Ca antag inactive, CHRM1 antagonist 30, M1 PAM parental inactive, M1 PAM inactive and CHRM1 agonist inactive.
`CCc1nc2ccccc2c(C(=O)OCC(=O)NC(=O)c2cccn2C)c1C` gave M1 ag parental inactive, CHO-K1 Ca antag inactive, CHRM1 antagonist inactive, M1 PAM parental inactive, M1 PAM inactive and CHRM1 agonist inactive.
CC1=C(C)CC(C(=O)Nc2ccc(C(=O)N3CCOCC3)cc2)C(C(=O)O)C1 (centres undefined) was read as M1 ag parental inactive, CHO-K1 Ca antag inactive, CHRM1 antagonist inactive, M1 PAM parental inactive, M1 PAM inactive and CHRM1 agonist inactive.
`O=C(NCC1CCCO1)C(c1ccc(F)cc1)N(C(=O)Cn1nnc(-c2ccc(F)cc2)n1)c1cccc(O)c1` (centres undefined) gave M1 ag parental inactive, CHO-K1 Ca antag inactive, CHRM1 antagonist 36, M1 PAM parental inactive, M1 PAM inactive and CHRM1 agonist inactive.

High-throughput results: PubChem, The Scripps Research Institute Molecular Screening Center
